Experimental findings from PubChem BioAssay (Tox21) are described below.

Assay [1] deals with Luciferin 4-monooxygenase (Photinus pyralis) (UniProt P08659). Kind of assay: qHTS assay to identify small molecule inhibitors of firefly luciferase (AID 1224835). Note: nearly all actives have a fitted effect of over 25% in size. Put shortly:
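Inhibition of purified Photinus luciferase is measured by luminescence. Substrate levels (D-luciferin, ATP) sit at their KM values. Each compound is tested in a concentration series.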
In general terms: Quantitative high-throughput screening tests each substance at several concentrations.

Assay [2] in a line: qHTS assay to identify small molecule agonists of the constitutive androstane receptor (CAR) signaling pathway - cell viability counter screen (AID 1224836). Note: nearly all actives have a fitted effect of over 45% in size. Note: potency is the fitted concentration of half-maximal effect. In a few lines: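 Multiplexed viability check: HepG2-CYP2B6-hCAR cells, 15-point compound dosing, 0.75 uM PK11195 final, 23 h at 37 C, CellTiter-Fluor fluorescence.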
Assay [3] is described as follows: qHTS assay to identify small molecule antagonists of the constitutive androstane receptor (CAR) signaling pathway - cell viability counter screen (AID 1224837). Note: nearly all actives have a fitted effect of over 45% in size. Note: potency is the fitted concentration of half-maximal effect. In a few lines: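 Counter screen run in HepG2-CYP2B6-hCAR cells: 4 hr settle, compound titration (15 concentrations) with 50 nM CITCO, 23 hr at 37 C/5% CO2, CellTiter-Fluor fluorescence.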
Assay [4] concerns the target Nuclear receptor subfamily 1 group I member 3 (Homo sapiens) (UniProt Q14994). Kind of assay: qHTS assay to identify small molecule antagonists of the constitutive androstane receptor (CAR) signaling pathway (AID 1224838).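 Note: HepG2 cells stably expressing hCAR with CYP2B6 luciferase reporter stimulated by CITCO; nearly all actives have a fitted effect of over 40% in size.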 Note: potency is the fitted concentration of half-maximal effect. Put shortly:
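Cell line: HepG2 double-stable for hCAR and CYP2B6-2.2kb reporter. Agonist: CITCO, 50 nM final. Compounds: 15 concentrations, 24 h, 37 C. Detection: ONE-Glo luminescence.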

For assay [5] the target is unchanged. Kind of assay: qHTS assay to identify small molecule agonists of the constitutive androstane receptor (CAR) signaling pathway (AID 1224839).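 Note: HepG2 cells stably carrying human CAR and a CYP2B6 luciferase reporter; nearly all actives have a fitted effect of over 15% in size.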 In a few lines: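 Using human hepatoma HepG2 cells engineered with hCAR and a CYP2B6-2.2kb reporter, 15-concentration compound series were incubated 24 h alongside PK11195 at 0.75 uM final, with luminescence quantified afterwards.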

Assay [6] in a line: qHTS assay to identify small molecule agonists of the estrogen related receptor signaling pathway with the pleiotropic PPARgamma coactivator (PGC) from Tox21 10K library (AID 1224842). Note: nearly all actives have a fitted effect of over 15% in size. In a few lines: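 Luminescence from One-Glo (30 min, room temperature) measured after PGC/ERR cells had 18 h at 37 C with pinned compound (23 nL in DMSO). Cells had been seeded at 2,000 per well and pre-incubated 6 h.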

Assay [7] has as its target Thyrotropin receptor (Homo sapiens) (UniProt P16473). Kind of assay: qHTS assay to identify small molecule agonists of the thyroid stimulating hormone receptor (TSHR) signaling pathway (AID 1224843; calls by dose curve; note: nearly all actives have a fitted effect of over 45% in size). In a few lines:
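HEK293 cells stably bearing the thyrotropin receptor were plated at 800 cells/well and challenged with compound (30 min, RT). Accumulated cAMP was quantified via cAMP-d2 competing for cryptate-tagged antibody.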

Assay [8] can be described thus: qHTS assay to identify small molecule agonists of the hypoxia (HIF-1) signaling pathway - cell viability counter screen (AID 1224844; calls by dose curve; note: nearly all actives have a fitted effect of over 50% in size; note: potency is the fitted concentration of half-maximal effect). In a few lines: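 Cells (HRE-bla ME-180, 2,000 per well) sat 5 hrs at 37C, got compound for 17 hrs, were read for CCF4-AM FRET, and were finally lysed with CellTiter-Glo for a 30 min room-temperature luminescence read.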
Assay [9] can be described thus: qHTS assay to identify small molecule agonists of H2AX (AID 1224845; active = well fitted activation curve with a large enough effect in the signal ratio in the repeat runs, not every such curve was filed as active; the % refers to the signal ratio). Put shortly: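 Phospho-H2AX Ser139 measured by HTRF (ex 320 nm; em 665 and 620 nm) after 24 hr antibody incubation. Compounds, 15 concentrations, 0.76% DMSO, were applied to CHO-K1 cells for 3hr at 37C before lysis.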
A short description of assay [10]: qHTS assay to identify small molecule agonists of the hypoxia (HIF-1) signaling pathway (AID 1224846; active = well fitted activation curve with a large enough effect in the signal ratio in the repeat runs, not every such curve was filed as active; the % refers to the signal ratio). Put shortly: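 A low-serum medium (0.5% dialyzed FBS) holding 2,000 HRE-bla ME-180 cells per well is preincubated for 5 hrs, dosed with compounds by pintool, and kept a further 17 hrs at 37C, 5% CO2 before CCF4-AM FRET detection of beta-lactamase.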
Assay [11] is described as follows: qHTS assay to identify small molecule agonists of H2AX - cell viability counter screen (AID 1224847; calls by dose curve; note: nearly all actives have a fitted effect of over 30% in size; note: potency is the fitted concentration of half-maximal effect;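 for activity change, negative = cytotoxicity: wild-type CHO-K1 cells; top concentration of the series differs between compounds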). In a few lines: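 After overnight plating of 1000 CHO-K1 cells per well, a 15-concentration compound series was applied for 3 hr at 37C. Luminescence from CellTiter-Glo, read following 30 min at room temperature, reflected cell viability.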
Assay [12] in a line: qHTS assay to identify small molecule antagonists of the estrogen related receptor (ERR) signaling pathway from Tox21 library (AID 1224848). Note: nearly all actives have a fitted effect of over 50% in size. Note: potency is the fitted concentration of half-maximal effect. Put shortly: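 Reading was by luminescence 30 min after ONE-Glo addition. Before that, ERR cells at 2,000 per well had rested 6 h at 37 C/5% CO2 and then received pin-tooled compounds in DMSO for 18 h at 37 C.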
Assay [13] is described as follows: qHTS assay to identify small molecule agonists of the estrogen related receptor (ERR) signaling pathway from Tox21 library (AID 1224849; calls by dose curve; note: nearly all actives have a fitted effect of over 15% in size). The conditions noted are these: ERR reporter cell line, ONE-Glo luciferase, 18 h; at 92.4 µM (top of the series) unless noted. Put shortly: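 Screening used an NTP-provided ERR luciferase cell line. Compounds in DMSO were added 6 h after seeding and left 18 h at 37 C before a 30 min ONE-Glo step and luminescence reading.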

The nature of assay [14]: qHTS RealTime-Glo MT Cell Viability Assay in HepG2 cells - 24 hour (AID 1224867). Note: nearly all actives have a fitted effect of over 50% in size. Note: potency is the fitted concentration of half-maximal effect. In a few lines:
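qHTS, HepG2, 600 cells/well, RealTime-Glo (NanoLuc + prosubstrate) added with cells; 5 h preincubation; DMSO compound addition; 37 C; luminescence at 0/8/16/24/32/40 h.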

Assay [15] is described as follows: qHTS RealTime-Glo MT Cell Viability Assay in HEK293 cells - 32 hour (AID 1224868). For activity change, negative = cytotoxic: top concentration of the series differs between compounds. Note: nearly all actives have a fitted effect of over 50% in size. Note: potency is the fitted concentration of half-maximal effect. In a few lines: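 Assay medium contained NanoLuc luciferase plus cell-permeant prosubstrate, added with HEK293 cells at 600 cells/well. After 5 h at 37 C/5% CO2 compounds were added; plates stayed at 37 C for 40 h with serial luminescence reads.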
Assay [16] is described as follows: A CellTox Green Cytotoxicity Assay to monitor cytotoxicity in HEK293 cells - 0 hour (AID 1224869). Note: nearly all actives have a fitted effect of over 50% in size. In a few lines: (§1)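 Fluorescence intensity, read at 0, 8, 16, 24, 32 and 40 h of compound treatment, reflected dye binding to DNA of dead HEK293 cells; compounds (23 nL, DMSO) were added 5 h after plating cells with reagent.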
Assay [17] in a line: qHTS RealTime-Glo MT Cell Viability Assay in HepG2 cells - 40 hour (AID 1224870). Note: nearly all actives have a fitted effect of over 50% in size. Note: potency is the fitted concentration of half-maximal effect. Put shortly: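 Real-time viability: cells seeded at 600 per well together with NanoLuc and cell-permeant prosubstrate, compounds added after 5 h incubation. Luminescence tracked at 0, 8, 16, 24, 32 and 40 h of exposure.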
Assay [18] in a line: A CellTox Green Cytotoxicity Assay to monitor cytotoxicity in HEK293 cells - 40 hour (AID 1224871). Note: nearly all actives have a fitted effect of over 45% in size. Note: potency is the fitted concentration of half-maximal effect. Put shortly:
as §1

Assay [19] is described as follows: qHTS assay to identify small molecule antagonists of the estrogen related receptor signaling pathway with the pleiotropic PPARgamma coactivator (PGC) from Tox21 10K library (AID 1224841; call rule not given here; note: potency is the fitted concentration of half-maximal effect). In a few lines: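 qHTS antagonist format: PGC/ERR cells, 2k/well, compound in DMSO by pin transfer after 6 h attachment, 18 h treatment at 37 C, One-Glo luminescence read at 30 min.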

Assay [20] can be described thus: qHTS assay to identify small molecule antagonists of the estrogen related receptor signaling pathway with the pleiotropic PPARgamma coactivator (PGC) from Tox21 10K library - cell viability counter screen (AID 1224840; active = well fitted cell-killing curve with a large enough effect in the repeat runs, not every such curve was filed as active; note: nearly all actives have a fitted effect of over 40% in size). Put shortly:
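Following seeding of 2,000 PGC/ERR cells/well and 6 hours' incubation, test compounds were delivered in DMSO. The plates then sat 17.5 hours at 37 C before a fluorogenic live-cell protease reagent (CellTiter-Fluor) was read after 30 min.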

SMILES strings stand for the structures. A number with no mark means an inactive call. Records with an inconclusive call do not appear. Calls of active or inactive are those of the source. Unless noted, calls come from the whole dose curve; as a rule, active = well fitted curve in the direction sought with a large enough effect in the repeat runs; inconclusive = weak or mixed curves; inactive = no such curve, though single readings can be large; an effect the other way counts as inactive or inconclusive.
% is set by controls: 0 for no effect and ±100 for the full control effect.

Thyrotropin receptor (Homo sapiens), sequence (P16473 whole entry, looked up): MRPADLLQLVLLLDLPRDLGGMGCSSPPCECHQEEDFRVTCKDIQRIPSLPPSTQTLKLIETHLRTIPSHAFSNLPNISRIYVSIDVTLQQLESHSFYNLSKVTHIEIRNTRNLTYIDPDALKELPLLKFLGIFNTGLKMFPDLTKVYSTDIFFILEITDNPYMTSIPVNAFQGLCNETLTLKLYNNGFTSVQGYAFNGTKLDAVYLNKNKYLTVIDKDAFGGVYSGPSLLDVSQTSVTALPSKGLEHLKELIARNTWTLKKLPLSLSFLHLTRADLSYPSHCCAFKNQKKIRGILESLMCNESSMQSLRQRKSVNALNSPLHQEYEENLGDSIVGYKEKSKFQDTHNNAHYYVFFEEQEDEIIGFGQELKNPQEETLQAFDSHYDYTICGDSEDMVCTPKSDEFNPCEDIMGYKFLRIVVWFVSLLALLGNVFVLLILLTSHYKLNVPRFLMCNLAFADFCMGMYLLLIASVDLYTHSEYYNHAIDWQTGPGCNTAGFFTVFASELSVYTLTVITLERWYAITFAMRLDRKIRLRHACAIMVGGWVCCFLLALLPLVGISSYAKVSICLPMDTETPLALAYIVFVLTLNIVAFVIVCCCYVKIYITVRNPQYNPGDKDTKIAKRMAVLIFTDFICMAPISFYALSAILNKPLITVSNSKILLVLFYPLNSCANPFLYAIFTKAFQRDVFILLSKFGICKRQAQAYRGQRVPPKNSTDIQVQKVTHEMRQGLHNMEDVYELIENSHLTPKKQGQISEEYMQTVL
Nuclear receptor subfamily 1 group I member 3 (Homo sapiens), sequence (Q14994 whole entry, looked up): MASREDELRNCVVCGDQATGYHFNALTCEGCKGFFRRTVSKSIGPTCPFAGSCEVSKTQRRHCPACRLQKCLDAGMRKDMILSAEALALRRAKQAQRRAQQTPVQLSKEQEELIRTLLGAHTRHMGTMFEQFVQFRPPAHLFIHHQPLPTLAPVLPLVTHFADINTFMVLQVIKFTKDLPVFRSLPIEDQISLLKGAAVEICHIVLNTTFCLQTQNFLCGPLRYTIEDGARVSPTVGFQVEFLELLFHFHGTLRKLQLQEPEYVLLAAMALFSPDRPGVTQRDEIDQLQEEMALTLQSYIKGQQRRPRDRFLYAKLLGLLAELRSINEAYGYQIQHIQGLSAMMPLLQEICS
Luciferin 4-monooxygenase (Photinus pyralis), sequence (P08659 whole entry, looked up): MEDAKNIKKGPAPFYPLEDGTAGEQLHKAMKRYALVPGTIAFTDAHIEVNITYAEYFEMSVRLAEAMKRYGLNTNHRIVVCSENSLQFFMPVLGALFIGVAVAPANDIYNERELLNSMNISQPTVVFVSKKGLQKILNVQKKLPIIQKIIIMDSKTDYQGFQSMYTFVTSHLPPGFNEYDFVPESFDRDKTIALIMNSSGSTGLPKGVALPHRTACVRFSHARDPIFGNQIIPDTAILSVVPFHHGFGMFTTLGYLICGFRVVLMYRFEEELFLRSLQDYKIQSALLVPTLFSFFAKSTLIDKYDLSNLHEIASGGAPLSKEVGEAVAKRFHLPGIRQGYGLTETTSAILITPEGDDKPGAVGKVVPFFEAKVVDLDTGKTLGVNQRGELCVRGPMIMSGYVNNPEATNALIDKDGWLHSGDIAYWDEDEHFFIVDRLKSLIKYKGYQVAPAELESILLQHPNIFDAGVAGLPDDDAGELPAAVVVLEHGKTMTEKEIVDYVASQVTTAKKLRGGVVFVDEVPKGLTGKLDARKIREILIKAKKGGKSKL

On to `OCCCCl`, for which the Potency result in [1], in assay [2], in assay [3], in assay [4], in assay [5] and in assay [6] was “inactive” throughout. Moreover, the Potency result in assay [7], in assay [8], in [9], in assay [11], in assay [12] and in assay [14] was “inactive” throughout. Moreover, the Potency result in assay [15], in assay [16], in [17] and in assay [18] was “inactive” in each case. Further, the molecule was called inactive in assay [10]. The activity change, positive = activation in assay [13] is -6.99%.

Consider `N[C@@H](CSSC[C@H](N)C(=O)O)C(=O)O`, for which, in [1], the activity change, negative = inhibition is -0.457% [at 0.435 µM]. The viability change, negative = cytotoxic in [2] is 5.67% [at 0.349 µM]. The activity change, negative = cytotoxicity in assay [3] is -3.15% [at 0.349 µM]; in assay [8] it was 25.3% [at 0.29 µM]; in assay [11] it was -5.28% [at 0.582 µM]; in [14], -0.491% [at 0.29 µM]. For the same molecule, the figures for the activity, negative = inhibition in assay [4], in assay [19] and in assay [12] were -10.8% [at 0.349 µM], 16.2% [at 0.349 µM] and -3.98% [at 0.349 µM], respectively. Moreover, the activation in [5] was -0.0368% [at 0.349 µM]; in assay [6] it was 4.81% [at 0.349 µM]; in [7], 2.51% [at 0.349 µM]. Also, the activity change, positive = activation in [13] is -3.33% [at 0.349 µM]. The activity change, negative = cytotoxic is 5.6% [at 0.29 µM] in assay [15] and -2.12% [at 0.29 µM] in [17]. Further, the cytotoxicity in [16] was -2.52% [at 0.29 µM]. Besides, in [18], the cytotoxicity increase is 3.14% [at 0.29 µM].

Consider `CCCCN(C)C`, for which the Potency entry in [1], in assay [2], in assay [3], in assay [4], in assay [5] and in assay [7] was “inactive” throughout. For the same molecule, the Potency entry in assay [8], in assay [9], in assay [11], in assay [14], in assay [15] and in assay [16] was “inactive” throughout. Moreover, the Potency result in [17] and in [18] was “inactive” throughout. The outcome in assay [10] was inactive.

As to `CCC1(c2cnc[nH]2)Cc2ccccc2C1`, the Potency entry in assay [1], in assay [2], in assay [3], in assay [4], in assay [5] and in assay [20] was “inactive” each time. For the same molecule, the Potency entry in assay [8], in [9], in [11], in [14], in assay [15] and in assay [16] was “inactive” each time. In addition, the Potency result in assay [17] and in assay [18] was “inactive” each time.

For the molecule `C/C=C/C(=O)Oc1c(CCCCCC(C)C)cc([N+](=O)[O-])cc1[N+](=O)[O-]`, the Potency result in assay [1], in [5], in [6], in assay [7] and in assay [16] was “inactive” in each case. The Potency in assay [2] is 19.3 µM (active); in assay [3], 21.7 µM (active); in assay [4], 30.6 µM (active); in [19], 6.86 µM (active); in [8], 17.4 µM (active); in assay [11], 50.5 µM (active). Further, the Potency was 6.11 µM (active) in [12]; 21.9 µM (active) in assay [14]; 15.5 µM (active) in [15]; 43.6 µM (active) in [17]; 38.9 µM (active) in [18]. Moreover, the activity change, positive = activation in [13] is -62.8%.

`CC[N+](CC)(CC)Cc1ccccc1`: the Potency result in assay [1], in assay [2], in assay [3], in assay [4], in assay [5] and in [6] was “inactive” throughout. Also, the Potency result in assay [8], in assay [9], in assay [11], in [12], in [14] and in assay [15] was “inactive” in each case. Besides, the Potency entry in assay [16], in assay [17] and in assay [18] was “inactive” in each case. Further, the molecule was called inactive in assay [10]. In assay [13], the activity change, positive = activation was -4.7%.
